Test results from PubChem BioAssay (EPA / NIEHS).
Results filed as inconclusive are left out. Activity calls are given as the source filed them. Rule for the calls, unless noted: active = hit-call score of the fitted dose curve at least 0.9, where 1 is the maximum; inactive = score below 0.9.

Key:
[1] = system: Brachyury (BRA) Protein Expression, Deisenroth Lab, TBXT (gene 6862); test: CCTE_Deisenroth_DEVTOX-GLR_legacy_Bra: (Legacy) CCTE's DevTox GLR-Endo Assay Evaluation of Brachyury (BRA) Protein Expression, Deisenroth Lab (AID 2284329)
Procedure, shortened: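 High-content imaging of fixed RUES2-GLR cells after a 48-hour differentiation with two compound exposures yields percent cells whose Bra signal exceeds pluripotent control median by 5x BMAD; values are baseline-corrected to DMSO.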

[2] = CCTE_Deisenroth_DEVTOX-GLR_legacy_CellCount: (Legacy) Viability Assessment in CCTE's DevTox GLR-Endo Assay, Deisenroth Lab (AID 2284331); conditions: actives raise or lower the signal
Procedure, shortened: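 Seed RUES2-GLR 24 h; differentiate 48 h, dosing at 0 and 24 h; fix, stain nuclei; image 5 fields/well; count nuclei. Conc. 1 nM - 200 uM, single technical replicate, n=4 experiments; bidirectional fit vs 0.2% DMSO.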

[3] = system: SRY-box transcription factor 17 (SOX17) Protein Expression, Deisenroth Lab, SOX17 (gene 64321); test: CCTE_Deisenroth_DEVTOX-GLR_legacy_Sox17: (Legacy) CCTE's DevTox GLR-Endo Assay Evaluation of SRY-box transcription factor 17 (SOX17) Protein Expression, Deisenroth Lab (AID 2284341); conditions: actives raise or lower the signal
Procedure, shortened: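 Using the RUES2-GLR line, compounds are tested as 10-point series during 48-h defined-media differentiation. Sox17 reporter fluorescence per cell determines positivity; endpoint is percentage positive, analysed bidirectionally versus DMSO baseline.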

[4] = system: SRY-box transcription factor 2 (SOX2) Protein Expression, Deisenroth Lab, SOX2 (gene 6657); test: CCTE_Deisenroth_DEVTOX-GLR_legacy_Sox2: (Legacy) CCTE's DevTox GLR-Endo Assay Evaluation of SRY-box transcription factor 2 (SOX2) Protein Expression, Deisenroth Lab (AID 2284346)
Procedure, shortened: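 Two exposures, 24 h apart, during 48 h defined-media differentiation of seeded RUES2-GLR cells; nuclei-stained cells imaged. Sox2 positivity called at 5x BMAD above endoderm control median, DMSO median subtracted.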

[5] = system: SRY-box transcription factor 17 (SOX17) Protein Expression, Deisenroth Lab, SOX17 (gene 64321); test: CCTE_Deisenroth_DEVTOX-GLR_Endo_SOX17: CCTE's DevTox GLR-Endo Assay Evaluation of SRY-box transcription factor 17 (SOX17) Protein Expression, Deisenroth Lab (AID 2284413)
Procedure, shortened: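 Fluorescent microscopy of a SOX17 reporter in RUES2-GLR pluripotent cells scored endoderm differentiation after 48 h and two 24-h-spaced exposures. Values are percent change in SOX17+ population against 0.2% DMSO, n=4 experimental replicates.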

[6] = system: Brachyury (BRA) Protein Expression, TBXT (gene 6862); test: CCTE_Deisenroth_DEVTOX-GLR_Endo_BRA: CCTE's DevTox GLR-Endo Assay Evaluation of Brachyury (BRA) Protein Expression, Deisenroth Lab (AID 2284417)
Procedure, shortened: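 Percent BRA+ (mesoderm) RUES2-GLR cells after 48 h differentiation with two exposures, 1 nM - 200 uM; 0.2% DMSO control subtracted.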

[7] = CCTE_Deisenroth_DEVTOX-GLR_Endo_CellCount: Viability Assessment in CCTE's DevTox GLR-Endo Assay, Deisenroth Lab (AID 2284420)
Procedure, shortened: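 Nuclei counted by fluorescence microscopy as a surrogate for cell number, expressed as percent change relative to 0.2% DMSO control. Human RUES2-GLR cells, 48 h differentiation, dosed twice; 1 nM - 200 uM series.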

[8] = system: SRY-box transcription factor 17 (SOX17) Protein Expression, Deisenroth Lab, SOX17 (gene 64321); test: CCTE_Deisenroth_DEVTOX-GLR_Pluri_SOX17: CCTE's DevTox GLR-Pluri Assay Evaluation of SRY-box transcription factor 17 (SOX17) Protein Expression, Deisenroth Lab (AID 2284427; active = hit-call score of the fitted dose curve at least 0.9, where 1 is the maximum)
Procedure, shortened: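 Readout: percent SOX17+ cells (SOX17+ count/cell count) by high-content imaging of an inducible fluorescent reporter, corrected for 0.2% DMSO solvent control. RUES2-GLR cells, 48 h differentiation, dosed twice at 24 h intervals, 1 nM - 200 uM.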

[9] = system: SRY-box transcription factor 2 (SOX2) Protein Expression, Deisenroth Lab, SOX2 (gene 6657); test: CCTE_Deisenroth_DEVTOX-GLR_Pluri_SOX2: CCTE's DevTox GLR-Pluri Assay Evaluation of SRY-box transcription factor 2 (SOX2) Protein Expression, Deisenroth Lab (AID 2284428)
Procedure, shortened: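 RUES2-GLR (human pluripotent), 48 h post-dosing, 2 exposures q24h, 1 nM–200 uM 10-pt. Fixed, nuclear dye, high-content imaging 5 fields/well. Endpoint: % SOX2+ cells (SOX2+/total count) vs 0.2% DMSO; n≥4.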

[10] = system: Brachyury (BRA) Protein Expression, Deisenroth Lab, TBXT (gene 6862); test: CCTE_Deisenroth_DEVTOX-GLR_Pluri_BRA: CCTE's DevTox GLR-Pluri Assay Evaluation of Brachyury (BRA) Protein Expression, Deisenroth Lab (AID 2284429; active = hit-call score of the fitted dose curve at least 0.9, where 1 is the maximum)
Procedure, shortened: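 Mesoderm readout after 48 h differentiation of human RUES2-GLR cells, dosed twice (24-h intervals) at 1 nM - 200 uM. BRA+ frequency from fluorescence imaging of fixed, nuclear-stained cells, DMSO-corrected.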

[11] = CCTE_Deisenroth_DEVTOX-GLR_Pluri_CellCount: Viability Assessment in CCTE's DevTox GLR-Pluri Assay Evaluation of Total Cell Counts, Deisenroth Lab (AID 2284430)
Procedure, shortened: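 Cytotoxicity readout: fluorescent nuclei counts by high-content imaging, expressed as percent change relative to 0.2% DMSO. Human RUES2-GLR pluripotent line differentiated 48 h, dosed twice at 24-h intervals across 1 nM - 200 uM (10 points).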

Measured: AC50

Nc1cccc2c1C(=O)N(C1CCC(=O)NC1=O)C2=O (stereo unspecified)
active: [2] 272 nM | [3] 67 nM | [4] 155000 nM | [5] 58.7 nM | [6] 29500 nM | [7] 281 nM | [9] 1040 nM | [10] 25100 nM
inactive: [1] | [8] | [11]
